Test results reported in PubChem BioAssay (NCATS).
Inconclusive results are not listed. The source made the active and inactive calls. Unless noted, calls follow the shape of the dose curve; as a rule, active = well fitted curve in the direction sought with a large enough effect; inconclusive = small, poorly fitted or top-dose-only effect, or another doubt; inactive = no such curve, though single readings can be large; an effect the other way counts as inactive or inconclusive.

How the values were obtained:
[1] = biological target: Lysosomal acid glucosylceramidase (Homo sapiens) (UniProt P04062); assay: Glucocerebrosidase-p2 (AID 348; in the data active = potency below about 10 µM; also: potency is read from the fitted curve at half-maximal effect); conditions: purified GBA, blue fluorogenic substrate, 40 min
Chain of Lysosomal acid glucosylceramidase (Homo sapiens) (P04062 whole entry, looked up): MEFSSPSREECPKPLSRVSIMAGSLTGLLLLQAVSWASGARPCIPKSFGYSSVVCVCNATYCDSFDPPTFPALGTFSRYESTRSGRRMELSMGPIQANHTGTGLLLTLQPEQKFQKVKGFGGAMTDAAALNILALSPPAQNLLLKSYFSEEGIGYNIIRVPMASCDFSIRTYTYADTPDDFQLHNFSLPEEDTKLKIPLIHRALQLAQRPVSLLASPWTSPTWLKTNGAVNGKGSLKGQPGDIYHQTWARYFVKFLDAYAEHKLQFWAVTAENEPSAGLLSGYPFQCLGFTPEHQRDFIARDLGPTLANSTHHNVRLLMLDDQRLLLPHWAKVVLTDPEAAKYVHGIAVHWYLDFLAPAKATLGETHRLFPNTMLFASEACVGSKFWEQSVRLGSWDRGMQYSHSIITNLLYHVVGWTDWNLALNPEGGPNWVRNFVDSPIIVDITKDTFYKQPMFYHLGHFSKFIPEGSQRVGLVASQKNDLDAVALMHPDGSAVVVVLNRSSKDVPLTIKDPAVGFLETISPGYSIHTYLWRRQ
Summary of the method: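 Compounds titrated from 0.6 nM upwards against 0.2 nM enzyme in pH 5.9 citric acid/KH2PO4, taurocholate, tween-20; blue fluorogenic substrate 80 uM, 40 min room temperature, stopped and read Ex 365/Em 440 for AC50.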

[2] = AP1 Signaling Pathway (AID 357; active = well fitted curve in either direction with a large enough effect, not every such curve was filed as active;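 also: ME-180 reporter cells stimulated with EGF at its EC50 level; % is scaled to controls: 0 for no effect and ±100 for the full control effect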); conditions: ME-180 AP-1-bla reporter, EGF-induced, beta-lactamase ratio, 5 h; at 7.69 µM (top of the series) unless noted
Summary of the method: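 In this screen, ME-180 cells in Opti-MEM with 0.5% dialyzed FBS received EC50 EGF and compound titrations for 5 h. AP-1 reporter beta-lactamase was detected via CCF4 ratio, giving AC50 for positive and negative modulators.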

[3] = biological target: Cytochrome P450 1A2 (Homo sapiens) (UniProt P05177); assay: p450-cyp1a2 (AID 410; calls by dose curve; also: potency is read from the fitted curve at half-maximal effect); conditions: recombinant CYP1A2, luciferin-ME demethylation, luminescence; series mostly up to 57 µM
Chain of Cytochrome P450 1A2 (Homo sapiens) (P05177 whole entry, looked up): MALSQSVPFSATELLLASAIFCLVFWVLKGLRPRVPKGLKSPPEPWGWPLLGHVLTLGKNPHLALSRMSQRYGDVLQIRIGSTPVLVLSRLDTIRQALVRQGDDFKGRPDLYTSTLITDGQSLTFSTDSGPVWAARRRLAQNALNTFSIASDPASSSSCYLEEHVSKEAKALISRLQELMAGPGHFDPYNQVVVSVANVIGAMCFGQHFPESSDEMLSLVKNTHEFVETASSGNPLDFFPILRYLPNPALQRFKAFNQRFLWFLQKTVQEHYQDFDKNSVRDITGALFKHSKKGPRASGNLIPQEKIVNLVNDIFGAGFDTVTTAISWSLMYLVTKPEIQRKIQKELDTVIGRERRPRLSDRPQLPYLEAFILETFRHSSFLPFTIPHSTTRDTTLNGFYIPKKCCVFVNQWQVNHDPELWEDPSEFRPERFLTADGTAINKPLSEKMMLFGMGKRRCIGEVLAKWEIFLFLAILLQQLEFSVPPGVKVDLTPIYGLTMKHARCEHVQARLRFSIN
Summary of the method: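 Human CYP1A2 (20nM) demethylated Luciferin-ME at its Km (100uM) in 100mM KPO4. After 10 min compound preincubation, NADPH regeneration ran the reaction 60 min at room temperature. Luciferin was read by luminescence, normalized to 57 uM furafylline.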

[4] = NFAT Signaling Pathway (AID 444; active = well fitted curve in either direction with a large enough effect, not every such curve was filed as active;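 also: carbachol stimulus at about its EC50 of 1 µM final; % is scaled to controls: 0 for no effect and ±100 for the full control effect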); conditions: Jurkat NFAT-bla M1, carbachol, beta-lactamase ratio, 5 h; at 7.69 µM (top of the series) unless noted
Summary of the method: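 Read-out: CCF4 FRET ratio (460 nm/530 nm) after 1 h RT dye loading, used for %activity and AC50 from titration series. Cells: Jurkat NFAT-β-lactamase/M1 line, treated with compound plus 1 uM carbachol for 5 h, 37 °C.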

[5] = biological target: Glucocorticoid receptor (Homo sapiens) (UniProt P04150); assay: GR-GFP Redistribution (AID 450;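 active = compounds whose dose series gives a full or clear partial fitted curve of increased nuclear translocation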; also: potency is read from the fitted curve at half-maximal effect); conditions: U2OS GR-GFP nuclear translocation, laser cytometry, 2 h
Chain of Glucocorticoid receptor (Homo sapiens) (P04150 whole entry, looked up, the tested form may be a part): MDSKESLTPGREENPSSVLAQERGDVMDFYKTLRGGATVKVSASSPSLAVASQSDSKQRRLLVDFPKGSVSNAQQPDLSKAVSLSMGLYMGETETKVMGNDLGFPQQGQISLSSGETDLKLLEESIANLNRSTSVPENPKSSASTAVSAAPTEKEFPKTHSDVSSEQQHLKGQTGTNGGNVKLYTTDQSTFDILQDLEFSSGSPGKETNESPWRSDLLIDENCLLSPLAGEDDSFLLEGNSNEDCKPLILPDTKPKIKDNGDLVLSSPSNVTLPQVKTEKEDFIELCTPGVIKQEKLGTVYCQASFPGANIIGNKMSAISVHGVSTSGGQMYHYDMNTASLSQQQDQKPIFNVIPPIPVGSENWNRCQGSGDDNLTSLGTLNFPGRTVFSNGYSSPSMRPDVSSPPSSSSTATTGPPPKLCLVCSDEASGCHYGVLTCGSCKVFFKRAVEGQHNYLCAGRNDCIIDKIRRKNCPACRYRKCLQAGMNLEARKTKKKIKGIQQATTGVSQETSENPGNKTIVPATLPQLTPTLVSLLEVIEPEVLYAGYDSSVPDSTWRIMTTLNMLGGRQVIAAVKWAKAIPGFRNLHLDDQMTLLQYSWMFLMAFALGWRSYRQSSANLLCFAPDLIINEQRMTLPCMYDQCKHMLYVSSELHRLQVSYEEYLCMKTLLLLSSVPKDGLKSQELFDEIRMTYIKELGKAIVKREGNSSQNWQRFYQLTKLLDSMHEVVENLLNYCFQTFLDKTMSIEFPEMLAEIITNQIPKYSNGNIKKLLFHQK

[6] = biological target: Glucocorticoid receptor (Homo sapiens) (UniProt P04150); assay: GR-EFC Redistribution (AID 451; calls by dose curve; also: potency is read from the fitted curve at half-maximal effect); conditions: CHO-K1 GR-EFC translocation, beta-gal luminescence, 2 h
Summary of the method: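 Translocation of GR-ED fusion to nuclear EA restores b-gal, read by luminescence after 1 h room-temperature detection. Engineered CHO-K1 biosensor cells, 1,000/well, exposed 2 h at 37 C to titrations up to 46 uM final.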

[7] = biological target: Mitogen-activated protein kinase 10 (Mus musculus) (UniProt Q61831); assay: JNK3 AlphaScreen Assay (AID 530; active = well fitted curve in either direction with a large enough effect, not every such curve was filed as active;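 also: kinase came from lysate of stimulated human HepG2 cells; signal reports phosphorylation of biotinylated GST-cJun 1-79 at Ser73 with 10 µM ATP; % is scaled to controls: 0 for no effect and ±100 for the full control effect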); conditions: JNK3 lysate, c-Jun phosphorylation; series mostly up to 57.1 µM
Summary of the method: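 Room-temperature AlphaScreen kinase assay; pre-activated HepG2 lysate as JNK3 source, biotin-GST-cJun(1-79) substrate, 10 uM ATP, compound 15 min preincubation.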

[8] = biological target: 3',5'-cyclic-AMP phosphodiesterase 4B (Homo sapiens) (UniProt Q07343); assay: qHTS Assay for Inhibitors of PDE-IV (AID 607; active = well fitted activation curve with a large enough effect in the main read-out, with a control signal flat, not every such curve was filed as active; also: % of control where 0% means no effect); conditions: HEK293 ACTOne CNG channel cells, membrane potential fluorescence; series mostly up to 22.9 µM
Chain of 3',5'-cyclic-AMP phosphodiesterase 4B (Homo sapiens) (Q07343 whole entry, looked up): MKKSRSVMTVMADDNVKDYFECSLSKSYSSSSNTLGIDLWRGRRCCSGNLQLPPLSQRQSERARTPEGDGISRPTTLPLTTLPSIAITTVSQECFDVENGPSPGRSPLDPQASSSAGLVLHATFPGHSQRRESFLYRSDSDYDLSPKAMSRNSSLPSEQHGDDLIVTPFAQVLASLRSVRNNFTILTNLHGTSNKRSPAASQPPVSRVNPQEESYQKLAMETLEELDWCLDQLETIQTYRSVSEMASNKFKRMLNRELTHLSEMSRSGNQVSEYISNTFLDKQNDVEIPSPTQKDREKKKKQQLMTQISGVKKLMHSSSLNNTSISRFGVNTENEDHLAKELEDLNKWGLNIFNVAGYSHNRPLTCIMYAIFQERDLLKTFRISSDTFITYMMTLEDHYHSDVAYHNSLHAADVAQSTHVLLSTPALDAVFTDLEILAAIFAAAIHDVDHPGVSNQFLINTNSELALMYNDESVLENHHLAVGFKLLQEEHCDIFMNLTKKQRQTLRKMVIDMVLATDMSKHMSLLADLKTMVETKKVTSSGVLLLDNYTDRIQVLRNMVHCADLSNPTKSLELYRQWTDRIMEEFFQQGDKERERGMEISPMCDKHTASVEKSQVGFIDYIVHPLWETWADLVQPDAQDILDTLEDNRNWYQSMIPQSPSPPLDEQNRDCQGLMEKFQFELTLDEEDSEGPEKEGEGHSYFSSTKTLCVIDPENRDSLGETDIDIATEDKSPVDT
Summary of the method: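 The readout is membrane depolarisation from a cAMP-sensing CNG channel, detected with a potential dye at ex 535/em 590. Cells were HEK293-derived (endogenous PDE-IV) at 1000 cells/well, titrated up to 22.9 uM final.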

[9] = biological target: Cytochrome P450 3A4 (Homo sapiens) (UniProt P08684); assay: qHTS Assay for Activators of Cytochrome P450 3A4 (AID 885); conditions: recombinant CYP3A4, Luciferin-PPXE luminescence, 60 min; series mostly up to 57.1 µM; also: nearly all actives have a fitted effect of over 65% in size
Chain of Cytochrome P450 3A4 (Homo sapiens) (P08684 whole entry, looked up): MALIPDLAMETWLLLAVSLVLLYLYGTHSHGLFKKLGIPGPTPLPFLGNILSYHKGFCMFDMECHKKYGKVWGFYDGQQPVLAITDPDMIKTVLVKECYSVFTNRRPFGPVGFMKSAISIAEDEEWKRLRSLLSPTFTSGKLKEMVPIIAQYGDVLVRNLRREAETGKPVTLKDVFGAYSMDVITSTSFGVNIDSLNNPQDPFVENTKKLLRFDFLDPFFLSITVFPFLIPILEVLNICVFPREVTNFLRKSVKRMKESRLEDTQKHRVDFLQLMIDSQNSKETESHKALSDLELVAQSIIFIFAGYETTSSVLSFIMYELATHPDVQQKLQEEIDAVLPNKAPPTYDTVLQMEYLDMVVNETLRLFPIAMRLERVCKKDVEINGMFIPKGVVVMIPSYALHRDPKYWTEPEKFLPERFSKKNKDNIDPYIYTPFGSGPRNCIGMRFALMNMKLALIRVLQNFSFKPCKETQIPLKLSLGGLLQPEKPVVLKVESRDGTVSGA
Summary of the method: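 Steps: enzyme/substrate mix dispensed; compound added, 10 min RT; NADPH regeneration solution added, 60 min RT; luciferin detection buffer stops reaction; 20 min later luminescence measured.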

[10] = qHTS Assay for Lipid Storage Modulators (AID 1519; calls by dose curve); conditions: Drosophila S3 cells, BODIPY lipid droplet/cell ratio, laser cytometry, cells loaded with oleic acid; for activity change, negative = inhibition: at 57.5 µM (top of the series)
Summary of the method: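 Cells seeded at 5,000 per well were treated with compounds over a concentration series and loaded with oleic acid (400 uM, as added). Lipid droplet fluorescence (488 nm excitation, 500-530 nm channel) was read by laser-scanning cytometry and normalized to 20 uM Triacsin C.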

[11] = biological target: Dual specificity protein kinase CLK4 (Homo sapiens) (UniProt Q9HAZ1); assay: qHTS Assay for Inhibitors of CDC-like Kinase 4 (Kinase-Glo Assay) (AID 1770); conditions: recombinant Clk4, Kinase-Glo ATP depletion luminescence; series mostly up to 66.7 µM; also: nearly all actives have a fitted effect of over 65% in size; also: potency is read from the fitted curve at half-maximal effect
Chain of Dual specificity protein kinase CLK4 (Homo sapiens) (Q9HAZ1 whole entry, looked up): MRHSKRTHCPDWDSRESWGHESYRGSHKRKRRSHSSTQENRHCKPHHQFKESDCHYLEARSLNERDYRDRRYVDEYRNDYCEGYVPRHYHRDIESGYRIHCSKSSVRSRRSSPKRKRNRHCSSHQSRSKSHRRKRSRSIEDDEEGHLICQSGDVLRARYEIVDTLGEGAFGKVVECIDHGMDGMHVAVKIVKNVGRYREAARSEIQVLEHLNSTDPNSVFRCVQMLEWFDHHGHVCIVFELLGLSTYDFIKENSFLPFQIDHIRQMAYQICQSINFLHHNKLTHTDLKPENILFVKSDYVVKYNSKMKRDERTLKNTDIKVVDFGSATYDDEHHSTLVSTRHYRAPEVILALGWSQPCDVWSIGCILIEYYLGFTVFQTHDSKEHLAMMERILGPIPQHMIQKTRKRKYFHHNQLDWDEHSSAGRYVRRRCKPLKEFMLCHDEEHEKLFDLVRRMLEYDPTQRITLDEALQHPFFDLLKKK
Summary of the method: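 Recombinant human Clk4 (25 nM) phosphorylated RS repeat peptide (100 uM) with 1 uM ATP in Tris pH 7.5/MgCl2/EGTA/DTT/Triton buffer for 4.5 h at room temperature. Residual ATP was quantified by Kinase-Glo luciferase luminescence.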

[12] = biological target: Dual specificity protein kinase CLK4 (Homo sapiens) (UniProt Q9HAZ1); assay: qHTS Assay for Inhibitors of CDC-like Kinase 4 (ADP-Glo Assay) (AID 1771); conditions: recombinant CLK4, ADP-Glo luminescence; series mostly up to 80 µM; also: nearly all actives have a fitted effect of over 70% in size; also: potency is read from the fitted curve at half-maximal effect
Summary of the method: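 Clk4 (25 nM) was incubated 1 hr at room temperature with 100 uM RS repeat peptide and 1 uM ATP in buffer with 2 mM MgCl2, 0.5 mM EGTA, 2.5 mM DTT. ADP formed was quantified by ADP-Glo luminescence.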

[13] = biological target: Dual specificity protein kinase CLK4 (Homo sapiens) (UniProt Q9HAZ1); assay: qHTS Assay for Inhibitors of CDC-like Kinase 4 (ADP-FP Assay) (AID 1795); conditions: Transcreener ADP fluorescence polarization; series mostly up to 50 µM; also: nearly all actives have a fitted effect of over 60% in size; also: potency is read from the fitted curve at half-maximal effect
Summary of the method: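 Recombinant human Clk4 (6.25 nM) phosphorylated RS repeat peptide (100 uM) with 1 uM ATP in Tris pH 7.5/MgCl2/EGTA/DTT/Triton buffer for one hour. ADP was quantified by Transcreener competitive fluorescence polarization against an ADP calibration curve.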

[14] = biological target: Ubiquitin carboxyl-terminal hydrolase 1 (Homo sapiens) (UniProt O94782); assay: Inhibitors of USP1/UAF1: Pilot qHTS (AID 504865); conditions: purified USP1/UAF1, Ub-rhodamine cleavage fluorescence; series mostly up to 54.9 µM;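 also: rhodamine fluorescence freed from ubiquitin-rhodamine substrate followed over time; top concentration of the series differs between compounds; % is scaled to controls: 0 for no effect and ±100 for the full control effect; nearly all actives have a fitted effect of over 35% in size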
Chain of Ubiquitin carboxyl-terminal hydrolase 1 (Homo sapiens) (O94782 whole entry, looked up): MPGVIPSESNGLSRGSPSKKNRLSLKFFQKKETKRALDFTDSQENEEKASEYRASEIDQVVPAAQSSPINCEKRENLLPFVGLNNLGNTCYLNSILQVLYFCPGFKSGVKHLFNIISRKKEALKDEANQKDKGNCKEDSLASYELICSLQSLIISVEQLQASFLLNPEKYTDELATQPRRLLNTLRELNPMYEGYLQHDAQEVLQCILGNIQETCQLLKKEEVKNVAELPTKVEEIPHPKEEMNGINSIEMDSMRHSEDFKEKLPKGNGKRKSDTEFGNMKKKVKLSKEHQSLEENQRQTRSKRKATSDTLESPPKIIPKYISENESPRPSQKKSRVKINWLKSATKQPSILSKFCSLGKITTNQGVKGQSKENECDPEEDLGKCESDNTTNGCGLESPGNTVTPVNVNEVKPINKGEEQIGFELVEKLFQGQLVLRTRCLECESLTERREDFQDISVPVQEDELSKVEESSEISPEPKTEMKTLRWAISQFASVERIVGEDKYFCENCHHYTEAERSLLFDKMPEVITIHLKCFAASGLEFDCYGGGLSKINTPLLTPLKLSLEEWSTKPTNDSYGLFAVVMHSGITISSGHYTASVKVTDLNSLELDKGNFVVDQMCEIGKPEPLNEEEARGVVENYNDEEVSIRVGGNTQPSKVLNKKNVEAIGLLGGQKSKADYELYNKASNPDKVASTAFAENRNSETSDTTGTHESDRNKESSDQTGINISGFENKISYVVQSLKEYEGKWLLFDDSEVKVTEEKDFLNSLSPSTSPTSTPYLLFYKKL
Summary of the method: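 USP1/UAF1 complex (1nM) preincubated with compound 15 min at room temperature, then Ub-Rho substrate (150nM final) added. Fluorescence read kinetically at 480/540 nm, 6 reads every 60 seconds. Buffer: 50mM HEPES pH 7.8, 0.5mM EDTA, 0.1 mg/ml BSA, 1mM TCEP, 0.01% Tween-20.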

[15] = Primary qHTS for small molecule stabilizers of the endoplasmic reticulum resident proteome: Secreted ER Calcium Modulated Protein (SERCaMP) assay (AID 1508630); conditions: SH-SY5Y GLuc-SERCaMP (Gaussia luciferase released on ER calcium loss) secretion, thapsigargin, luminescence; series mostly up to 38.4 µM; also: % is scaled to controls: 0 for no effect and ±100 for the full control effect
Summary of the method: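 GLuc-SERCaMP-expressing SH-SY5Y cells, pretreated 16 h with compound, are challenged with thapsigargin to empty ER calcium stores; after 4 h, coelenterazine is added directly to the medium and luminescence is imaged.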

[16] = Stat Signaling Pathway (AID 446; active = well fitted curve in either direction with a large enough effect, not every such curve was filed as active); conditions: ME-180 SIE beta-lactamase reporter, IL-6 stimulated, 5 h; at 7.69 µM (top of the series) unless noted
Summary of the method: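 Screening format detects activators and inhibitors alike: ME-180 SIE-bla cells stimulated at 40 pM IL-6 for 5 hrs with compound, then dual-emission beta-lactamase read at 405 nm excitation.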

[17] = biological target: Cytochrome P450 2C9 (Homo sapiens) (UniProt P11712); assay: qHTS Assay for Inhibitors and Substrates of Cytochrome P450 2C9 (AID 883); conditions: recombinant CYP2C9, luciferin-H luminescence, 60 min; series mostly up to 57.1 µM; also: potency is read from the fitted curve at half-maximal effect; nearly all actives have a fitted effect of over 60% in size
Chain of Cytochrome P450 2C9 (Homo sapiens) (P11712 whole entry, looked up): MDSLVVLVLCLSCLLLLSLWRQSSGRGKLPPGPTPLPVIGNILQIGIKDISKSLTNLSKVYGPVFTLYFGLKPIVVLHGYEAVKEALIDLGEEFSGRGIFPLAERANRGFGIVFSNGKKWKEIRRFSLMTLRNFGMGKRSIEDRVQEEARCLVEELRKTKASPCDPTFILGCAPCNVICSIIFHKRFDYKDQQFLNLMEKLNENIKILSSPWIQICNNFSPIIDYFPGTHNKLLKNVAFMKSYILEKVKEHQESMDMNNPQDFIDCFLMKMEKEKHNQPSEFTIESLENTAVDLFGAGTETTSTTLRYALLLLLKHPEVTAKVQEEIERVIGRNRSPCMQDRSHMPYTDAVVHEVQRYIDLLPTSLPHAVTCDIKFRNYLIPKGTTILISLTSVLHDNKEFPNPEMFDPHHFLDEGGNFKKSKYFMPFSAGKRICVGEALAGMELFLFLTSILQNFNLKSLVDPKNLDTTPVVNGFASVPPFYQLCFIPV
Summary of the method: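 Inhibition of CYP2C9 is scored as loss of luminescence, with 57uM sulphaphenazole defining 100% inhibition. Substrate Luciferin-H is used at 100uM, equal to its KM; enzyme at 10nM in 25mM KPO4, 60 min at 37C with NADPH regeneration.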

[18] = biological target: Cytochrome P450 3A4 (Homo sapiens) (UniProt P08684); assay: qHTS Assay for Inhibitors and Substrates of Cytochrome P450 3A4 (AID 884); conditions: recombinant CYP3A4, Luciferin-PPXE luminescence; series mostly up to 57.1 µM; also: potency is read from the fitted curve at half-maximal effect; nearly all actives have a fitted effect of over 50% in size
Summary of the method: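 20 nM human CYP3A4 with 25 uM Luciferin-PPXE (at KM) in 200 mM KPO4, preincubated 10 min with compound; NADPH regeneration started a 60 min RT reaction. Luciferin detected by luminescence, normalized to 57 uM ketoconazole as full inhibition.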

[19] = biological target: Cytochrome P450 2C19 (Homo sapiens) (UniProt P33261); assay: qHTS Assay for Inhibitors and Substrates of Cytochrome P450 2C19 (AID 899); conditions: recombinant CYP2C19, luciferin-H EGE luminescence; series mostly up to 57.1 µM; also: potency is read from the fitted curve at half-maximal effect; nearly all actives have a fitted effect of over 60% in size
Summary of the method: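 5nM enzyme + 10uM Luciferin-H EGE (=KM), 50mM KPO4; cpd pin-transferred, 10 min 37C; NADPH regen, 60 min 37C; stopped w/ luciferin detection reagent, 20 min; luminescence. Normalized to 57uM ketoconazole (AC100).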

[20] = measured here: cell count channel max response
[21] = measured here: lipid channel max response

CN1CCN(c2ncc3nc(-c4cc(F)cc(F)c4)c(=O)n(C4CC4)c3n2)CC1
Potency [1]: > 11.4 µM (inactive)
activity change, negative = inhibition [2]: -8.53% (inactive)
Potency [3]: 15.8 µM (active)
activity change, negative = inhibition [4]: -23.1% (inactive)
Potency [5]: > 9.22 µM (inactive)
Potency [6]: > 46 µM (inactive)
outcome [7]: inactive
Potency [8]: inactive
Potency [9]: inactive
activity change, negative = inhibition [10]: 1.65% (inactive)
max response [10, 20]: 12.3%
max response [10, 21]: 12.5%
Potency [11]: inactive
Potency [12]: inactive
Potency [13]: inactive
Potency [14]: inactive
Potency [15]: inactive

O=c1c(CCc2ccccc2)nc2cncnc2n1Cc1ccc(F)cc1
Potency [1]: > 11.4 µM (inactive)
activity change, negative = inhibition [2]: -7.12% (inactive)
Potency [3]: 10 µM (active)
activity change, negative = inhibition [4]: -3.47% (inactive)
activity, negative = inhibition [16]: -6.1% (inactive)
Potency [5]: > 9.22 µM (inactive)
Potency [6]: > 46 µM (inactive)
Potency [17]: 7.94 µM (active)
Potency [18]: 3.16 µM (active)
Potency [9]: inactive
Potency [19]: 6.31 µM (active)
activity change, negative = inhibition [10]: 5.86% (inactive)
max response [10, 20]: 18.7%
max response [10, 21]: 23.1%
Potency [11]: inactive
Potency [12]: inactive
Potency [13]: inactive
Potency [14]: inactive
Potency [15]: inactive

c1ccc(CNc2cc(-c3cccnc3)ncn2)cc1
Potency [1]: > 11.4 µM (inactive)
activity change, negative = inhibition [2]: 1.27% (inactive)
activity change, negative = inhibition [4]: 15.4% (inactive)
activity, negative = inhibition [16]: 14.9% (inactive)
Potency [5]: > 46 µM (inactive)
Potency [6]: > 46 µM (inactive)
outcome [7]: inactive
activity change, negative = inhibition [10]: 7.56% (inactive)
max response [10, 20]: 11.5%
max response [10, 21]: 21.7%
Potency [11]: 10 µM (active)
Potency [12]: 4.47 µM (active)
Potency [13]: 5.01 µM (active)
Potency [14]: inactive
Potency [15]: inactive

CN(C)c1ncc2nc(-c3cc(F)cc(F)c3)c(=O)n(C3CC3)c2n1
Potency [1]: > 11.4 µM (inactive)
activity change, negative = inhibition [2]: 5.31% (inactive)
activity change, negative = inhibition [4]: -6.61% (inactive)
activity, negative = inhibition [16]: 10.2% (inactive)
Potency [5]: > 9.22 µM (inactive)
Potency [6]: > 46 µM (inactive)
outcome [7]: inactive
Potency [8]: inactive
activity change, negative = inhibition [10]: 6.95% (inactive)
max response [10, 20]: 8.84%
max response [10, 21]: 14.6%
Potency [11]: inactive
Potency [12]: inactive
Potency [13]: inactive
Potency [14]: inactive
Potency [15]: inactive

CN1CCN(c2ncc3ncc(=O)n(C4CC4)c3n2)CC1
Potency [1]: > 11.4 µM (inactive)
activity change, negative = inhibition [2]: -15.2% (inactive)
activity change, negative = inhibition [4]: -12.8% (inactive)
activity, negative = inhibition [16]: -9.77% (inactive)
Potency [5]: > 9.22 µM (inactive)
Potency [6]: > 46 µM (inactive)
outcome [7]: inactive
Potency [8]: inactive
activity change, negative = inhibition [10]: -0.747% (inactive)
max response [10, 20]: -13.5%
max response [10, 21]: -12.9%
Potency [11]: inactive
Potency [12]: inactive
Potency [13]: inactive
Potency [14]: inactive
Potency [15]: inactive

Cc1nc2cnc(N(C)C)nc2n(C[C@H]2CCCO2)c1=O
Potency [1]: > 11.4 µM (inactive)
activity change, negative = inhibition [2]: -5.35% (inactive)
activity change, negative = inhibition [4]: -4.67% (inactive)
activity, negative = inhibition [16]: -0.622% (inactive)
Potency [5]: > 9.22 µM (inactive)
Potency [6]: > 46 µM (inactive)
outcome [7]: inactive
activity change, negative = inhibition [10]: 2.86% (inactive)
max response [10, 20]: 10.5%
max response [10, 21]: 13.4%
Potency [11]: inactive
Potency [12]: inactive
Potency [13]: inactive
Potency [14]: inactive
Potency [15]: inactive
